High-throughput results: PubChem, National Center for Advancing Translational Sciences (NCATS)
FLuc counter: counter-screen for miR-21 project: firefly luciferase inhibitors or activators; Potency, µM (doses to about 57.5 µM), hits mostly inhibitors; AID 588342; P08659; purified FLuc, Km substrates, luminescence inhibition; 360,000 compounds, 6.9% hits; further: nearly all actives have a fitted effect of over 55% in size
Target sequence (P08659 whole entry, looked up): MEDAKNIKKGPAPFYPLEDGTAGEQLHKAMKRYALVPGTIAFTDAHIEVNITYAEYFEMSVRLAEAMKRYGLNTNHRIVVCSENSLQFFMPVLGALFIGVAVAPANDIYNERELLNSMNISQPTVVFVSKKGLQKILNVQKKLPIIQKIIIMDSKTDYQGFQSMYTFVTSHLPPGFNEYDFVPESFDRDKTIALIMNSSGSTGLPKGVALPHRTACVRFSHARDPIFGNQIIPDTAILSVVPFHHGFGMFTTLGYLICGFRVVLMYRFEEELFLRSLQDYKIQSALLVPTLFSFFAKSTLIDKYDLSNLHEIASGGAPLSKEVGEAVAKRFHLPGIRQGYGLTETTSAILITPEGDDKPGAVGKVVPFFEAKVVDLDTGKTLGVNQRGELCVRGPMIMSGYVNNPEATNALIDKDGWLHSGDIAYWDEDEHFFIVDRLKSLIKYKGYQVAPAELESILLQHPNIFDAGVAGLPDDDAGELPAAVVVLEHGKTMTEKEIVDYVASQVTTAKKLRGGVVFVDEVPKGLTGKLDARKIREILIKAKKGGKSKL
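Biochemical qHTS of compounds, final roughly 60 µM downward over six points, against 10 nM purified firefly luciferase using Km concentrations of substrates (10 uM D-luciferin, 10 uM ATP) in Tris acetate pH 7.5 buffer; luminescence output.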
Rab9 prom act: activates the Rab9 promoter. Potency, µM (doses to about 9.22 µM), most hits filed as activators. Huh7 Rab9 promoter-luciferase reporter, luminescence, 24 h. 320,000 compounds, 2.8% hits; further: nearly all actives have a fitted effect of over 60% in size
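Luminescence read-out: Huh7 cells stably expressing Rab9-luciferase, treated 24 h with compound at 37 °C, then lysed with luciferase reagent for 10 min at ambient before reading.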
NPC1 promoter act: NPC1 promoter activation | Huh7 NPC1 promoter luciferase reporter, 24 h | Potency, µM (titrated, usually from 9.22 µM), hits mostly activators | 320,000 compounds, 2.4% hits | AID 485313; further: nearly all actives have a fitted effect of over 60% in size
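Quantitative HTS used a cell-based reporter: Huh7 cells stably bearing the NPC1 promoter upstream of luciferase were treated with compounds for 24 h, and promoter activation was read as luminescence.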
ELG1 genotoxic: induces genotoxicity in HEK293T cells with luciferase-tagged ELG1; HEK293T ELG1-luciferase reporter, luminescence, 16 h; Potency, µM (titrated, usually from 46 µM), most hits filed as activators; 330,000 compounds, 1.3% hits; further: nearly all actives have a fitted effect of over 60% in size
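HEK293T cells expressing luciferase-tagged ELG1 were exposed to compound or DMSO vehicle for 16 hr at 37 °C and 5% CO2. Luciferase activity was then measured with ONE-Glo after 30 min at room temperature.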
SMN2 splice up: SMN2 splice variant enhancement; HEK293 SMN2-luciferase splicing reporter, luminescence, 30-36 h; Potency, µM (titrated, usually from 46.1 µM), most hits filed as activators; 210,000 compounds, 2.8% hits; AID 1458; further: nearly all actives have a fitted effect of over 55% in size
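HEK293 cells carry an SMN2 […]–luciferase reporter in which exon 7 inclusion puts luciferase in frame. Cells were plated 10-12 h before compound addition, then incubated 30-36 h at 37C. ONE-Glo luminescence was read; sodium butyrate at 4.5 mM final served as control.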
Hits are given with their value; . = inactive; ? = inconclusive; / = no result given; [ ] = dose if it differs, or a comment. An excerpt weighted towards active compounds, which were near 7.4% of everything screened. The call rests on the fitted dose curve; in most records, active means well fitted curve in the direction sought with a large enough effect; inconclusive means small, poorly fitted or top-dose-only effect, or another doubt; inactive means no such curve, though single readings can be large; an effect the other way counts as inactive or inconclusive.

SMILES | FLuc counter | Rab9 prom act | NPC1 promoter act | ELG1 genotoxic | SMN2 splice up
COc1ccccc1C(=O)N1CCc2ccccc21 | . | . | . | . | .
COc1ccc(/C=N/NC2=NCCCCC2)cc1 | ? | ? | . | ? | .
CCN(CC)c1ccc(NC(=O)c2cccc(C)c2OC)c(C)c1 | 11µM | ? | 1.1µM | ? | ?
COc1cc(/C=C(/C#N)C(=O)Nc2ccc(Cl)cc2)ccc1Oc1nc(Cl)ncc1F | . | . | . | . | /
O=C(O)c1ccc(/C=C2\SC(=S)N(NC(=O)c3ccccc3)C2=O)cc1 | ? | .[1.84 µM] | . | . | /
O=C(NC1(C(F)(F)F)N=C(c2ccccc2)NC1=O)c1ccccc1 (stereo unspecified) | . | . | . | . | .
COc1ccc(NC(=O)c2ccc3snnc3c2)cc1OC | . | / | / | / | .
Cc1ccc(NC(=O)Nc2ccc(Cl)cn2)cc1 | ? | 3.98µM | . | ? | 11.2µM
CCN(CC)c1ccc(-n2nc3cc(C)c(NC(=O)c4ccccc4C)cc3n2)c(C)c1 | . | / | / | / | 6.3µM
Cc1cc2c(cc1Cl)N(C(=O)Nc1ccnc3ccccc13)CC2 | / | . | . | / | .
CCN(CC)CCNc1ncnc2c1[nH]c1ccc(OC)cc12 | . | . | . | . | .
CCOc1ccc(C(=O)Cc2cc3cccc(OC)c3oc2=O)cc1 | ? | .[1.84 µM] | . | . | /
O=S(=O)(N/N=C\c1ccc2c(c1)OCO2)c1ccccc1 | 21.3µM | . | . | . | /
CCN(CC)CCn1c(C)nc2c(sc3nc4c(cc32)COC(C)(C)C4)c1=O | . | . | . | . | /
CCOC(=O)CN1C(=O)S/C(=C/c2ccc3c(c2)n(C)c(=O)n3C)C1=O | ? | . | . | 21µM | 16µM
COc1cccc(-n2cc(-c3ccc(F)cc3)[nH]c2=S)c1 | ? | 0.32µM | 1.6µM | ? | /
CCOc1ccc(NCC(=O)N/N=C/C=C/c2ccccc2)cc1 | 13µM | . | . | . | .
CCOC(=O)c1sc(NC(=O)c2ccccc2)cc1C | 1.1µM | 0.71µM | 1.6µM | 1.3µM | 11µM
COc1ccc(C(=O)N2CCc3ccccc32)cc1 | ? | ? | . | ? | 11.2µM
Cc1cc(C)n(-c2nc(Nc3ccccc3)nc(-n3nc(C)cc3C)n2)n1 | . | . | . | . | .
CCn1c(SCC(=O)Nc2ccc3c(c2)OCCO3)nnc1-c1cccnc1 | 24µM | . | . | . | /
Oc1csc(Cc2nc(-c3ccc4ccccc4c3)cs2)n1 | ? | 2.8µM | ? | ? | ?
CCCCCc1ccc(-c2cn(CCCOCc3ccccc3)nn2)cc1 | . | . | . | . | /
CCc1nc2ccccc2n1CC1CC1(Cl)Cl (stereo unspecified) | . | . | . | . | .
O=C(/C=C/c1ccco1)Nc1cccnc1 | 19µM | ? | ? | ? | ?
SMILES | FLuc counter | Rab9 prom act | NPC1 promoter act | ELG1 genotoxic | SMN2 splice up
COc1ccc(C2CC(c3ccc(OC)c(OC)c3)=NN2S(C)(=O)=O)cc1 (stereo unspecified) | 8.5µM | 0.5µM | 1µM | ? | /
COC(=O)N1CCC2(CCN(Cc3ccccc3)CC2)CC1 | / | / | / | / | .
COc1ccc(C(=O)Nc2ccc(N3CCOCC3)cc2)cc1OC | 24µM | . | . | . | .
O=C(Nc1ccccc1Cl)c1ccccc1Cl | . | . | . | . | .
Cc1cccc(OCCCOc2cccc3cccnc23)c1C | ? | . | . | . | .
CC(C)Cn1cc(C(=O)NCC2CCCO2)c2c3ccccc3n(C)c2c1=O (stereo unspecified) | ? | . | . | . | .
CCNc1sc(S(C)(=O)=O)nc1S(=O)(=O)c1ccc(Cl)cc1 | . | . | . | . | /
COc1cc(/C=C2\SC(=S)N(Nc3ccccc3)C2=O)ccc1O | 5.36µM | . | . | ? | .[1.84 µM]
Clc1ccc2nc(-c3ccccc3)cn2c1 | 0.477µM | 0.398µM | 0.398µM | 0.92µM | /
Clc1ccccc1/C=N/Nc1cc(N2CCOCC2)ncn1 | ? | ? | ? | . | /
C=Cc1ccc(Cn2c(=O)cc(C)c3c(C)nn(C)c32)cc1 | . | / | / | / | /
O=C(NNc1nc(-c2ccc(Cl)cc2)cs1)c1ccco1 | 23.9µM | . | . | . | .
COc1cc(/C=N/NC(=O)c2cccs2)ccc1OCc1ccccc1 | ? | . | . | . | .
c1ccc2c(-c3cn4ccccc4n3)c[nH]c2c1 | 12µM | 3.5µM | ? | . | 14µM
CC(=O)c1ccc(NC(=O)NNS(=O)(=O)c2ccc([N+](=O)[O-])cc2)cc1 | . | . | . | . | /
O=[N+]([O-])c1cc(/C=N/Nc2nc3ccccc3[nH]2)c(O)cc1O | 24µM | . | . | ? | .
Nc1cc(Cl)ccc1Oc1ccc2ccccc2c1 | ? | . | . | ? | .
Cc1cccc2c(N=NC(=O)c3ccc(NS(=O)(=O)c4cccs4)cc3)c(O)[nH]c12 | 0.43µM | ? | ? | . | /
Cc1ccc(NC(=O)NCCN2CCCCC2)cc1C | . | . | . | . | /
Cc1oc(C(=O)O)cc1COc1cccc2cccnc12 | . | . | . | . | .
Cc1cnc(NC(=O)C2CC=CCC2)s1 (stereo unspecified) | ? | . | . | . | /
Cc1ccc(C(=O)N(C)c2nnc(-c3ccncc3)s2)cc1 | 17µM | ? | ? | . | .
COCc1cc(=O)[nH]c(N2CCN(Cc3ccc4c(c3)OCO4)CC2)n1 | . | . | . | . | /
O=[N+]([O-])c1ccc2c(c1)N([O-])C1(CCCCC1)[N+]2=O | 15.1µM | . | . | . | /
CC(C)(C)c1ccc(/C=C/C(=O)NC2=NCCS2)cc1 | 0.76µM | 0.4µM | 0.5µM | ? | ?
SMILES | FLuc counter | Rab9 prom act | NPC1 promoter act | ELG1 genotoxic | SMN2 splice up
CCCc1ccc(OC(C)c2nc(-c3ccc(-n4cccc4)cc3)no2)cc1 (stereo unspecified) | . | / | / | / | .
O=C(Nc1ccc(Cl)cc1)Nc1cccc2nsnc12 | 4.8µM | ? | ? | ? | /
CC1=NN(c2ccccc2)C(=O)/C1=C/c1ccc(Cl)cc1 | ? | . | . | . | /
CCN(CC)c1ccc(N=Nc2nn(C)c(C)c2[N+](=O)[O-])cc1 | 1.69µM | 1.41µM | 0.794µM | 5.8µM | 14.1µM
COc1c(O)ccc(/C=N/NC(=O)c2ccc3c(c2)OCCO3)c1[N+](=O)[O-] | 2.7µM | ? | ? | ? | /
CCOC(=O)c1sc(NC(=O)c2c(C)nn(Cc3ccccc3)c2C)cc1C | 21µM | . | . | . | .
O=C(COc1ccccc1Cl)c1ccc2c(c1)CCCC2 | 11µM | 3.5µM | ? | ? | 14µM
N#Cc1cc2c(nc1SCC(=O)Nc1sc3c(c1C#N)CCC3)CCC2 | . | ? | ? | . | .
CC[C@H]1c2[nH]c3ccccc3c2C[C@@H]2C(=O)N(c3ccc(F)cc3)C(=O)N21 | . | . | . | . | /
COc1cccc(-c2cc(C(=O)NN3CCOCC3)c3ccccc3n2)c1 | . | . | . | . | .
CN(C(=O)c1ccncc1)c1nnc(-c2ccccn2)s1 | 17µM | ? | . | ? | ?
Cc1csc(SCc2nnc(-c3ccccc3Br)o2)n1 | 1.7µM | 1.8µM | 1.4µM | ? | /
O=C(N/N=C/c1cccc2ccccc12)c1cccs1 | 2.13µM | 3.55µM | 5.62µM | ? | /
Cc1ccc(C(=O)Nc2ccc3c(c2)C(=O)NC3=O)cc1 | ? | . | . | . | /
O=C(/C=C/c1ccc2ccccc2c1)c1ccoc1 | 0.536µM | ? | ? | . | .
